Experimental findings from PubChem BioAssay AID488969 (Vanderbilt High Throughput Screening Facility, 2010) are described below.

Each structure is given as a SMILES string. Over roughly 110,000 compounds, “z-score” has its median near -0.1; the highest 2% begin near 2. Shown is part of a subset that was picked to be rich in the highest values. Activity calls are given as the source filed them.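 Rule for the calls: active = z-score in the third read window above 3 or below -3; inactive = the rest.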

For this assay, the target named is Metabotropic glutamate receptor 8 (Rattus norvegicus) (UniProt P70579). Put plainly: mGluR8 Gi/Go-coupled signaling modulation – cell-based, rat, thallium flux, HTS, primary screen (AID 488969). The note with it: HEK293 rat mGluR8, GIRK (G protein-gated inwardly rectifying potassium channel) thallium flux, FluoZin2; at 10 µM; stronger effect = higher value; submaximal glutamate (EC20) added with thallium.
Sequence of Metabotropic glutamate receptor 8 (Rattus norvegicus) (P70579 whole entry, looked up): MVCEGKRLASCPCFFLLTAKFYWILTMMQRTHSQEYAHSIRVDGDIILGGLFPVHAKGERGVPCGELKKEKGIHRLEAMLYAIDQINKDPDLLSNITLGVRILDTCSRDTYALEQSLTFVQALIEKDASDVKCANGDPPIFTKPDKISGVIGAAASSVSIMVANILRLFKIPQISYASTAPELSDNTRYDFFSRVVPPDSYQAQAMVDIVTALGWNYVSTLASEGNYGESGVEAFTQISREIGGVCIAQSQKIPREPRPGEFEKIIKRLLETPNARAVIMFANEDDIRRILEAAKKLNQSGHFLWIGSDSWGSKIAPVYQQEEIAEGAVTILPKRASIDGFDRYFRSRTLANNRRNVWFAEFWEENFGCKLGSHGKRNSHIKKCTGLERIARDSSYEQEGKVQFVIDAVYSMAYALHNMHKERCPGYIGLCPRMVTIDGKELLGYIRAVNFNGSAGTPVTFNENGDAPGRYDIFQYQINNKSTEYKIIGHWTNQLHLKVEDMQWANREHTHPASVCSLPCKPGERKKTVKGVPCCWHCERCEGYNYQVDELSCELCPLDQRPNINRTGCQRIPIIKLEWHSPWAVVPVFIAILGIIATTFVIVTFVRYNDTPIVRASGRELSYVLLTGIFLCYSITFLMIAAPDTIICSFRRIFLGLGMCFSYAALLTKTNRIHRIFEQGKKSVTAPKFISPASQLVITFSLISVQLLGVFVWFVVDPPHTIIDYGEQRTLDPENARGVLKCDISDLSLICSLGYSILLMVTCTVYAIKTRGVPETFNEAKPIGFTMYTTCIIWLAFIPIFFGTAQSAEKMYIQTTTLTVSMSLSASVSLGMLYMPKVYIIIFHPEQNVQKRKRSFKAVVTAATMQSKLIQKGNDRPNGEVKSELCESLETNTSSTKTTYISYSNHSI
Regarding `COC(=O)c1ccccc1NC(=O)CN(C)S(=O)(=O)c1ccc(OC)cc1`, the z-score was 0.195. In the case of `Fc1ccccc1N1CCN(CC2CC3C=CC2C3)CC1` (stereo unspecified) it was -0.343. With `CCOc1ccc(-c2nc(-c3ccc(OC)c(OC)c3)no2)cc1OCC`, the z-score is 4.75 (active).

For the compound `Oc1ccc2ccccc2c1N=Nc1ccccn1`, the z-score stood at 2.19.

Turning to `CC(C)CCNC1=CC(=O)CC(c2ccccc2)C1` (stereo unspecified), the z-score is 2.1. In the case of `Fc1ccccc1NC(=S)NCCc1ccccc1` it was 0.134; in that of `O=C(Oc1cccc2cccnc12)c1cccs1`, -0.532; in that of `CCOc1ccccc1C(=O)N(Cc1ccco1)C1CCS(=O)(=O)C1` (stereo unspecified), 0.0514. The figure for `O=[N+]([O-])c1cc(F)c(N2CCCCC2)cc1N1CCOCC1` is -0.193; for `CCOC(=O)C1=NN(C(=O)c2ccccc2)C(O)(c2ccc(C)cc2)C1` (stereo unspecified) it is 10.5 (active); for `C/C(=N/NC(=O)c1ccc2c(c1)OCO2)c1cccc(NC(=O)C(C)(C)C)c1` it is -0.191. In the case of `Cc1ccc(Cn2c(NCCc3ccccc3)nc3c2c(=O)n(C)c(=O)n3C)cc1` it was -0.251; in that of `O=C(Nc1cccc(Cl)c1)Nc1cccc(Cl)c1`, 0.0262. On to `CN(C)C(=O)C(=O)c1c(-c2ccccc2)cc2ccccn12`, for which the z-score was -0.294. With `O=c1c2c(nc3c(-c4cccc(Br)c4)c[nH]n13)CCCC2`, the z-score was 6.35 (active).

`COC(=O)Cn1c(CN2CCc3ccccc3C2)nc2c1c(=O)n(C)c(=O)n2C`: the z-score was 5.81 (active). In the case of `O=C(COc1ccc(S(=O)(=O)NC2CCCCC2)cc1Cl)N1CCN(c2ccccc2)CC1` it was 1.16.

On to `CCn1c(SCc2nc3sc(C(=O)O)c(C)c3c(=O)[nH]2)nc2ccccc21`, for which the z-score stood at -0.449. Compound `Cc1ccccc1NC(=O)COC(=O)CNC(=O)c1sc2ccccc2c1Cl` gave a z-score of -1.08. In the case of `CCNC(=O)NC(=O)COC(=O)CCCSc1nc2ccccc2[nH]1`, the z-score is 3.23 (active).

Compound `CCC(=O)NC(=S)Nc1cccc(Cl)c1N1CCCCC1` registered a z-score of 0.315. Compound `C=CCNc1cnn(CC(C)=O)c(=O)c1Br` returned a z-score of -0.0909. The compound `CCc1cc(-c2n[nH]c(=S)n2-c2cccc(C)c2)cs1` had a z-score of 0.65. As to `Fc1ccccc1CNCCC(Cc1ccccc1)c1ccc2c(c1)OCO2` (stereo unspecified), the z-score is 0.733. The compound `CC(=O)N1CCCc2cc(S(=O)(=O)N(C)Cc3ccccc3)ccc21` showed a z-score of 0.884. `COC(=O)c1cc(=O)n(CCc2ccc(OC)c(OC)c2)c(=Nc2ccc(F)c(Cl)c2)s1`: the z-score was 0.363. In the case of `CN(C)C=NC(=O)c1ccc([N+](=O)[O-])c(CS(=O)(=O)c2ccc(Cl)cc2)c1`, the z-score was -0.0395. As for `COC(=O)c1c(NC(=O)COC(=O)[C@@H](NS(=O)(=O)c2ccccc2)C(C)C)sc2c1CCC2`, the z-score stood at 0.129. In turn, `Cc1cc(NC(=O)C(C)Oc2ccc(Cl)cc2Cl)n(-c2ccccc2)n1` (stereo unspecified) returned a z-score of -0.237. The compound `O=C(c1ccccc1)c1ccc(OCC(O)CN2CCN(S(=O)(=O)N3CCCCC3)CC2)cc1` (stereo unspecified) displayed a z-score of 0.198. In turn, `Cn1ncc(Br)c1C(=O)N/N=C/c1cccc(OC2CSC2)c1` came in with a z-score of -0.309.
